A selection: hits, their analogues and other compounds. The true share with any hit is near 19%.
TDP1 block = blocks human tyrosyl-DNA phosphodiesterase 1; recombinant TDP1, AlphaScreen DNA substrate cleavage; 0.28% of 350,000 active; Potency, µM (titrated, usually from 130 µM), without a hit: top-dose activity change, negative = inhibition, hits mostly inhibitors; AID 485290; Q9NUW8; also: potency is read from the fitted curve at half-maximal effect; nearly all actives have a fitted effect of over 40% in size
Target sequence (Q9NUW8 whole entry, looked up): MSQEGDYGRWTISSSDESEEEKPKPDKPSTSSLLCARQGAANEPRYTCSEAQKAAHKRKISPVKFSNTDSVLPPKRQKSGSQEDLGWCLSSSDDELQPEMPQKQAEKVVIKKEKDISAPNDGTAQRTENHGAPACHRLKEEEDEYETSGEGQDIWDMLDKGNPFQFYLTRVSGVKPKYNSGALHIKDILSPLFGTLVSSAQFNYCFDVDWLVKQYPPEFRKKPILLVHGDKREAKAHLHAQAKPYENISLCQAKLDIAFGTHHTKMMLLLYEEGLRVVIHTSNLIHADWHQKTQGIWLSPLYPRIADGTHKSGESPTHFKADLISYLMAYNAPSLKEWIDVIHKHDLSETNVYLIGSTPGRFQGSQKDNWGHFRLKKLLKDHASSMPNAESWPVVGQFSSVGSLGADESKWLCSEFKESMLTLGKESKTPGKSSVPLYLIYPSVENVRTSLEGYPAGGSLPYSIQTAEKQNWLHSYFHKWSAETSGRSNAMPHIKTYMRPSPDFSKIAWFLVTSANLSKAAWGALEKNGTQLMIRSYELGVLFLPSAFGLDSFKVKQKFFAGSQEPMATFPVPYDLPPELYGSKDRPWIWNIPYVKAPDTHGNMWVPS
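Enzyme-compound mixtures sat 15 min at room temperature, followed by a 5 min reaction with 15 nM final substrate and 10 min with AlphaScreen beads. Recombinant human Tdp1 was used at 1 nM final.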
IL-1B inflam inh = inflammasome signaling inhibition, IL-1 beta readout | THP-1 LPS/ATP IL-1B secretion, AlphaLISA, 16 h; hits give low values | activity change, % at 57.5 µM | 4.7% of 360,000 active | AID 743279; in the data active = activity change below about -50%; inconclusive = mostly about -30% to -49%
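Secreted IL-1B measured by AlphaLISA bead assay after 16 h compound exposure of THP-1 cells; compounds (final up to 57.5 uM) added 1 h before LPS (250 ng/mL) and ATP (1.25 mM) stimulation; lower signal means less secretion.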
DT40 TDP1 no CPT = qHTS for Inhibitors of human tyrosyl-DNA phosphodiesterase 1 (TDP1): qHTS in cells in absence of CPT; DT40 Tdp1-/- hTDP1 cells, no CPT, ATP luminescence, 48 h; Potency, µM (titrated, usually from 46.2 µM), for inactives: at the top dose activity change, negative = growth inhibition, actives largely listed as inhibitors; 15% of 420,000 active; AID 686978, 2013; also: potency is read from the fitted curve at half-maximal effect; nearly all actives have a fitted effect of over 55% in size
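Cells were dispensed at 400 per well, compounds added by pin tool, plates incubated ≥48 hr at 37 °C, then CellTiter-Glo added for 30 min at room temperature before luminescence reading. Line: DT40 Tdp1-/- complemented with hTDP1; camptothecin omitted.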
DT40 TDP1 CPT = DT40-hTDP1 cell growth loss with CPT. chicken DT40 Tdp1-/-;hTDP1 cells + 20 nM CPT, ATP luminescence, 48 h. Potency, µM (highest dose often 46.2 µM), for inactives: at the highest dose activity change, negative = growth inhibition, hits mostly inhibitors. 12% of 420,000 active; also: potency is read from the fitted curve at half-maximal effect; nearly all actives have a fitted effect of over 55% in size
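Chicken DT40 Tdp1-/- cells stably complemented with human TDP1 were seeded at 400 cells/well in medium containing 20 nM camptothecin, exposed to pin-transferred compounds, and grown at 37 °C for at least 48 hr. Viability was read as ATP luminescence.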
Giardia kill = kills Giardia lamblia | Giardia lamblia trophozoite viability | activity change, % at 7.66 µM, hits read low | 0.15% of 340,000 active; in the data active = activity change below about -80%; inconclusive = between about -30% and that limit;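 also: parasites exposed to compound for two days anaerobically before the ATP read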
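ATP-content bioluminescence gauges trophozoite survival. Cells (100/well) receive compound and incubate anaerobically for 48 hrs at 37 deg C; detection reagent follows for 15-30 min at room temperature.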
ELG1 repair inh = blocks ELG1-dependent DNA repair in HEK293T cells. HEK293T ELG1-luciferase reporter, luminescence, 16 h; DNA damage induced by 5-fluorouridine. Potency, µM (titrated, usually from 46.1 µM), for the others: top-dose activity change, negative = inhibition, usual class: inhibitors. 2.3% of 330,000 active; also: potency is read from the fitted curve at half-maximal effect; nearly all actives have a fitted effect of over 55% in size
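Overnight (16 hr) co-exposure of 2,000 cells/well to 5-fluorouridine and compound at 37 °C preceded detection. Luciferase was quantified via ONE-Glo luminescence; loss of signal denotes inhibition.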
* marks the source's active call; other numbers are inactive results; i = inactive; ? = inconclusive; · = no result shown; ! = a repeat was not active; [ ] = another dose, or the depositor's remark. Unless noted, calls follow the shape of the dose curve; as a rule, active = well fitted curve in the direction sought with a large enough effect; inconclusive = small, poorly fitted or top-dose-only effect, or another doubt; inactive = no such curve, though single readings can be large; an effect the other way counts as inactive or inconclusive. % is scaled to controls: 0 for no effect and ±100 for the full control effect.

SMILES	TDP1 block	IL-1B inflam inh	DT40 TDP1 no CPT	DT40 TDP1 CPT	Giardia kill	ELG1 repair inh
O=C(N/N=C/c1cc(Br)cc([N+](=O)[O-])c1O)c1ccc(NC(=O)c2ccc(F)cc2)cc1	?	69.1	14.6µM*	23.1µM*	1.8	13µM*
CCc1c(C)nc2ncnn2c1N1CCCC(C(=O)NCc2ccc3c(c2)OCO3)C1 (stereo not drawn)	1.0%	6.8	20.6µM*	?	1.4	?
CCN(CC)C(=O)c1sc2c(c1C)c(=O)n(CCc1ccccc1)c(=O)n2Cc1ccc(C)cc1	5.4%	·	?	20.6µM*	·	·
C/C(=N/NC(=O)c1cc2ccccc2cc1O)C1C(=O)c2ccccc2C1=O	-8.0%	-18.3	-5.6%	-26.4%	-2.1	?
O=C(O)c1cc(-c2ccc3c(c2)OCO3)nc2ccc(Br)cc12	6.0%	13.9	-2.1%	-19.7%	18.9	0.0%
COC(=O)c1c(C)oc2ccc(N(C(=O)c3ccncc3)S(=O)(=O)c3ccc(Br)cc3)cc12	9.3%	·	3.66µM*	8.2µM*	·	·
CCOc1ccc2nc(Cl)c(CN(C(C)=O)C3CCCCC3)cc2c1	-1.2%	0.0	-2.8%	-7.8%	-1.2	-12.9%
CC(=O)Nc1cc(-c2cccc(C(=O)NCCO)c2)cn2c(-c3ccc(F)cc3)cnc12	·	-21.1	20.6µM*	14.6µM*	·	·
CC(C)OC(=O)/C(=C\c1ccc2c(c1)c1ccccc1n2C)NC(=O)c1ccccc1	4.0%	-1.3	20.6µM*	20.6µM*	1.0	?
COc1cccc(/C=N/NC(=S)Nc2cccc(C(=O)O)c2)c1	1.2%	5.5	13.0%	-14.6%	-20.1	?
Oc1ccc(/C=N/Nc2ccc(C(F)(F)F)cn2)cc1	2.5%	-94.8*	-22.1%	?	-1.5	?
CC[C@@]1(c2ccccc2OC)C(=O)N(C(=O)OC)N1C(=O)OC	·	-87.3*	?	?	-4.1	-11.0%
COc1ccc(CCN(C)C(=O)CNC(=O)Cc2cccc3ccccc23)cc1OC	6.3%	i	9.9%	-3.6%	9.8	8.3%
CCCN(C(=O)c1cccc(-n2cccc2)c1)c1c(N)n(Cc2ccccc2)c(=O)[nH]c1=O	44.7µM*	-10.0	-6.1%	-8.6%	13.0	-2.0%
O=C(CCNS(=O)(=O)c1ccc2c(c1)CCN2C(=O)C1CC1)N1CCN(c2ccc(F)cc2)CC1	2.2%	·	9.2µM*	3.26µM*	·	·
Cc1cccc(-n2ncc3c(=O)[nH]c(SCC(=O)N4CC(=O)Nc5ccccc54)nc32)c1	-0.8%	47.2	16.4µM*	?	11.8	14.8%
CC(C)n1c(=O)c2ccccc2n1Cc1cn(Cc2cccnc2)nn1	·	22.0	-0.9%	1.2%	·	·
C[C@H](N)C(=O)N[C@@H](CO)C(=O)N[C@H](C(=O)N[C@H](C(=O)N[C@H](C(=O)N[C@@H](CC(N)=O)C(=O)N[C@@H](Cc1ccc(O)cc1)C(=O)N[C@H](C(=O)O)[C@@H](C)O)[C@@H](C)O)[C@@H](C)O)[C@@H](C)O	7.5%	·	·	·	·	·
Cc1ccc(-c2noc(CNC(=O)c3ccc(C)c(Cl)c3)n2)cc1	2.5%	·	23.1µM*	?	·	·
CC1CCCC(N2CCN(S(=O)(=O)c3ccccc3)CC2)C1 (stereo not drawn)	0.0%[0.0935 µM]	10.2	?	-7.2%	6.1	-10.9%
CN(Cc1ccccc1)C(=O)C1CCCN(Cc2cccc(Cl)c2)C1 (stereo not drawn)	-2.7%	37.1	23.1µM*!	?	-6.6	0.7%
O=C(NCCn1ccc2ccccc21)c1cccc([N+](=O)[O-])c1	4.6%	0.0	23.1µM*	29.1µM*	2.8	?
CC(C)CC1COC(=O)N1 (stereo not drawn)	·	-8.4	-7.2%	?	13.8	7.3%
CC(=O)Nc1ccc(S(=O)(=O)NCCC(=O)OCC(=O)N2CCN(C(=O)c3ccco3)CC2)cc1	39.8µM*	0.5	-0.8%	2.2%	-5.9	13.4%
CC1CCN(CCCCOc2ccccc2F)CC1	·	-6.5	14.6µM*	?	?	1.9%
SMILES	TDP1 block	IL-1B inflam inh	DT40 TDP1 no CPT	DT40 TDP1 CPT	Giardia kill	ELG1 repair inh
Cc1c(C(=O)NCc2ccc(F)cc2)sc(=O)n1Cc1ccccc1	·	-15.7	?	?	·	·
Cc1csc(N(C(=O)c2ccccc2F)c2ccccc2)n1	2.5%	10.9	10.3µM*	23.1µM*	-4.2	-17.7%
CC(=O)Nc1ccc(S(=O)(=O)N2c3ccccc3NC(=O)CC2C)c(Cl)c1 (stereo not drawn)	0.6%	12.7	5.4%	-3.0%	-18.5	1.0%
CN(C)CCCN(C(=O)c1nc2ccccc2s1)c1nc2ccc(F)cc2s1	·	-13.0	5.8µM*	3.66µM*	29.0	·
C[C@@H](c1ccccc1)N1C[C@H](COCc2ccccc2)Oc2cc(N3CC[C@H](N(C)C)C3)ccc2S1(=O)=O	·	-9.1	?	?	·	·
C/C(=N\NC(=O)COc1ccc(C(C)(C)C)cc1)c1ccc2c(c1)OCCO2	0.0%	11.5	25.9µM*	16.4µM*	-2.7	21.5%
CCOc1ccc(C(=O)NCc2ccccc2)cc1Br	-1.8%	-22.9	-1.9%	8.9%	7.4	14.4%
Cc1ccc(-n2ncc3c(NCCc4ccccc4)ncnc32)cc1Cl	7.8%	·	?	?	·	·
COc1cccc(NC(=O)CN(C)C(=O)CNC(=O)c2ccc(Oc3ccccc3)cc2)c1	-6.5%	-96.3*	?	?	-15.5	?
CCOC(=O)C1C(C(=O)OC)=C(c2ccc(F)cc2)c2ccccc2N1S(=O)(=O)C(F)(F)F (stereo not drawn)	-3.6%[56.1 µM]	-11.4	?	?	2.0	?
c1cnn(Cc2cnc(N3CCOCC3)s2)c1	0.0%	11.8	6.5%	-4.4%	?	6.5%
CCCCCC(=O)N[C@@H](c1ccccc1)[C@@H](O)C(=O)O[C@H]1C[C@@]2(O)[C@@H](OC(=O)c3ccccc3)C3[C@](C)(C(=O)[C@H](OC(C)=O)C(=C1C)C2(C)C)[C@@H](O)C[C@H]1OC[C@@]31OC(C)=O (stereo partly drawn)	·	-1.5	0.103µM*	0.116µM*	7.9	-24.3%
COC(=O)C(C)Sc1nc2c(cnn2-c2ccc(F)cc2)c(=O)[nH]1 (stereo not drawn)	2.9%	10.7	7.3%	7.9%	-12.7	17.0%
CCn1cc(C(=O)O)c(=O)c2cnc(N3CCN(C(=S)NC(=O)c4ccccc4)CC3)nc21	0.0%	?	-10.0%	-16.3%	-2.6	7.0%
